# Assay results from the supplement of paper PMC8975748.
# Structures can show the parent of a compound that is named as a salt.
# Test system: Saccharomyces cerevisiae BY4741 SeMeCo community
# Assay: z-score of subpopulation abundance vs DMSO median, subpopulation auxotrophic for HLU; higher = larger share of this subpopulation than in DMSO controls
# Settings: 10 µM; 24 h; SM minimal medium; subpopulation (auxotrophy): HLU
# Experimental: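 Fluorescent four-plasmid SeMeCo (self-establishing metabolically cooperating S. cerevisiae BY4741 community; plasmids pH-mRuby2, pL-mWasabi, pU-eCFP, pM-TagRFP657) was grown 24 h in minimal SM medium with each Selleck FDA-approved drug at 10 µM in 384-well plates. Cells were fixed and imaged by high-content confocal microscopy. For each auxotrophic subpopulation (and the prototroph), a z-score gives the deviation from the DMSO vehicle-control population median.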
row,Structure (SMILES),z-score of subpopulation abundance
1,COc1cc2c(cc1OC)C1CC(=O)C(CC(C)C)CN1CC2 (centres undefined) [Tetrabenazine (Xenazine)],-0.31
2,O=[N+]([O-])C(Br)(CO)CO [Bronopol],0.49
3,NCCc1c[nH]c2ccc(O)cc12 [Serotonin HCl],-0.94
4,CCCN1C[C@H](CSC)C[C@@H]2c3cccc4[nH]cc(c34)C[C@H]21 [Pergolide Mesylate],-0.75
5,COc1ccc2c(c1)[C@]13CCCC[C@@H]1[C@H](C2)N(C)CC3 [Dextromethorphan hydrobromide hydrate],-0.08
6,O=c1[nH]c2ccccc2n1CCCN1CCC(n2c(=O)[nH]c3cc(Cl)ccc32)CC1 [Domperidone],1.05
7,COc1ccc(C=O)cc1 [p-Anisaldehyde],-0.91
8,C[C@H]1O[C@H](O[C@H]2[C@H](O)[C@@H](O)[C@@H](O)[C@H](O)[C@@H]2O)[C@@H](N)C[C@@H]1NC(=N)C(=O)O [Kasugamycin hydrochloride],0.46
9,CC(=O)OCC1=C(C(=O)O)N2C(=O)C(N)C2SC1 (centres undefined) [7-Aminocephalosporanic acid],-0.25
10,CN1C(=O)COc2c(C(=O)NC3CN4CCC3CC4)cc(Cl)cc21 (centres undefined) [Azasetron HCl],-0.64
11,CN(C)C(=O)Oc1ccc[n+](C)c1 [Pyridostigmine Bromide],-0.68
12,CNC1CC(N)C(O)C(OC2OC(CO)C(O)C3OC4(OC(C(N)CO)C(O)C(O)C4O)OC23)C1O (centres undefined) [Hygromycin B],-0.44
13,CC[C@H]1CN2CC[C@]3(C(=O)Nc4ccccc43)[C@@H]2C[C@@H]1/C(=C\OC)C(=O)OC [Rhynchophylline],0.21
14,O=C(O[C@H]1C[N+]2(CCCOc3ccccc3)CCC1CC2)C(O)(c1cccs1)c1cccs1 [Aclidinium Bromide],-0.54
15,C=CCN1C[C@H](C(=O)N(CCCN(C)C)C(=O)NCC)C[C@@H]2c3cccc4[nH]cc(c34)C[C@H]21 [Cabergoline],-0.08
16,CN[C@@H]1[C@@H](O)[C@@H](O[C@@H]2[C@@H](O)[C@H](O[C@H]3O[C@H]([C@@H](C)O)[C@@H](O)[C@H](O)[C@H]3N)[C@@H](N)C[C@H]2N)OC[C@]1(C)O [Geneticin (G418 Sulfate)],0.77
17,CC[N+](C)(CC)CCOC(=O)C(O)(c1ccccc1)c1ccccc1 [Methylbenactyzine Bromide],-0.28

row,Structure (SMILES),z-score of subpopulation abundance
1,C=CN1CCCC1=O.II [Povidone iodine],2.59
2,O=C(O[C@H]1C[C@H]2CC[C@@H](C1)[N+]21CCCC1)C(O)(c1ccccc1)c1ccccc1 [Trospium chloride],-0.58
3,COC(=O)C1=CCCN(C)C1 [Arecoline HBr],0.06
4,COc1ccc2c3c([nH]c2c1)C(C)=NCC3 [Harmaline],-4.09
5,CN1[C@@H]2C[C@@H](OC(=O)[C@H](CO)c3ccccc3)C[C@H]1[C@@H]1O[C@@H]12 [Scopolamine HBr],-1.08
6,N#Cc1nn(-c2c(Cl)cc(C(F)(F)F)cc2Cl)c(N)c1[S+]([O-])C(F)(F)F (centres undefined) [Fipronil],-1
7,CN1[C@@H]2CC[C@H]1C[C@@H](OC(=O)C(CO)c1ccccc1)C2 (some centres undefined) [Atropine sulfate monohydrate],-0.61
8,COc1ccc(C(CN(C)C)C2(O)CCCCC2)cc1 (centres undefined) [Venlafaxine HCl],-0.14
9,Nc1ccncc1 [4-Aminopyridine],0.05
10,Oc1cc(Cl)ccc1Oc1ccc(Cl)cc1Cl [Triclosan],2.87
11,COc1ccc2[nH]cc(CCN)c2c1 [5-Methoxytryptamine],0.69
12,CN(C)[C@@H]1C(=O)C(C(N)=O)=C(O)[C@@]2(O)C(=O)C3=C(O)c4c(O)cccc4[C@@](C)(O)[C@H]3[C@H](O)[C@@H]12 [Oxytetracycline Dihydrate],0.15
13,CC(C)N(CCC(C(N)=O)(c1ccccc1)c1ccccn1)C(C)C (centres undefined) [Disopyramide],1.07
14,CC(C)=CCOc1c2occc2cc2ccc(=O)oc12 [Imperatorin],0.14
15,CN(C)C(=O)Oc1cccc([N+](C)(C)C)c1 [Neostigmine Bromide],0.32
16,CN(C)[C@@H]1C(=O)C(C(N)=O)=C(O)[C@@]2(O)C(=O)C3=C(O)c4c(O)ccc(Cl)c4[C@@](C)(O)[C@H]3C[C@@H]12 [Chlortetracycline HCl],-0.5
17,CN1[C@@H]2C[C@@H](OC(=O)[C@H](CO)c3ccccc3)C[C@H]1[C@@H]1O[C@@H]12 [Scopolamine HBr trihydrate],-0.91
